# High-throughput results: PubChem, National Center for Advancing Translational Sciences (NCATS)
# An excerpt weighted towards active compounds, which were near 21% of everything screened.
# ClpP mod – qHTS Assay for Activators of ClpP; ATP-dependent Clp protease proteolytic subunit (Bacillus subtilis (strain 168)), P80244; purified B. subtilis ClpP, FRET peptide cleavage, 20 min; Potency, µM (highest dose often 57.5 µM), inactives show at the highest dose activity change, negative = active; 340,000 tested, 1.9% active; active = well fitted falling curve with a large enough effect; inconclusive = small, poorly fitted or top-dose-only effect; inactive = no such curve, though single readings can be large or run the other way; note: potency is the fitted concentration of half-maximal effect; the source files actives as falling curves though it sought activators and does not explain the sign; nearly all actives have a fitted effect of over 65% in size
# Target sequence (P80244 whole entry, looked up): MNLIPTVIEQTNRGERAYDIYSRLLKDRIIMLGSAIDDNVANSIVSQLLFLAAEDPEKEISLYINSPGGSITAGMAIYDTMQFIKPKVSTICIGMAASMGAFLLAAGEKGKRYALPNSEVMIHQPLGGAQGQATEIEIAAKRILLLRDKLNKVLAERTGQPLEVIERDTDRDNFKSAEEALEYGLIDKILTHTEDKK
#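 Buffer: 100 mM Tris/HCl pH8, 100 mM KCl, 0.05% low protease BSA, 2.5% glycerol, 0.01% Tween-20. ClpP 10 microg/mL final; 20 min RT; delta FRET normalized to ADEP and DMSO controls.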
# DT40 TDP1 CPT – qHTS for Inhibitors of human tyrosyl-DNA phosphodiesterase 1 (TDP1): qHTS in cells in presence of CPT; chicken DT40 Tdp1-/-;hTDP1 cells + 20 nM CPT, ATP luminescence, 48 h; Potency, µM (highest dose often 46.2 µM), for the others: at the top dose activity change, negative = growth inhibition, actives largely listed as inhibitors; 420,000 tested, 12% active; AID 686979, 2013; note: potency is the fitted concentration of half-maximal effect; % is set by controls: 0 for no effect and ±100 for the full control effect; nearly all actives have a fitted effect of over 55% in size
#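 Chicken DT40 Tdp1-/- cells complemented with human TDP1, 400 cells/well, exposed to compounds plus 20 nM camptothecin for at least 48 h at 37 C; viability read as ATP content by CellTiter-Glo luminescence.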
# DRD3 agonist – qHTS of D3 Dopamine Receptor Agonist: qHTS; 410,000 tested, 0.58% active; AID 652048, 2013; D(3) dopamine receptor (Homo sapiens), P35462; max activation, %; D3R DiscoveRx beta-arrestin cells, luminescence, 90 min; in the data active = max activation above about 30%; note: 0% is about no effect
# Target sequence (P35462 whole entry, looked up): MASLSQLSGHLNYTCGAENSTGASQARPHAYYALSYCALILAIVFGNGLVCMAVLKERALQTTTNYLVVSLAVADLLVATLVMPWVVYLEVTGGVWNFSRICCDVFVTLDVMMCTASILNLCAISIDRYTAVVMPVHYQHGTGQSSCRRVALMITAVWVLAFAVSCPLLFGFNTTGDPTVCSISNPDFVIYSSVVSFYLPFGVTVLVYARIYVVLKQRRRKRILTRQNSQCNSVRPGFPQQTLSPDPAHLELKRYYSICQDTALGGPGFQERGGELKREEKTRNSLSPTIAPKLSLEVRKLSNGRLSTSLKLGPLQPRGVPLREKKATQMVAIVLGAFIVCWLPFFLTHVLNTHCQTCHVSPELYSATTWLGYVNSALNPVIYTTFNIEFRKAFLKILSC
#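 Agonist-mode cell screen: cells plated at 1500/well and incubated overnight at 37 °C, then exposed to library compounds for 90 min at 37 °C. Detection reagent was added for 30–60 min at room temperature, and luminescence was read.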
# IL-1B inflam inh – qHTS for Inhibitors of Inflammasome Signaling: IL-1-beta AlphaLISA Primary Screen. AID 743279, 2014. 360,000 tested, 4.7% active. activity change, % at 57.5 µM. THP-1 LPS/ATP IL-1B secretion, AlphaLISA, 16 h; stronger effect = lower value; in the data active = activity change below about -50%; inconclusive = mostly about -30% to -49%; note: % is set by controls: 0 for no effect and ±100 for the full control effect
#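 Secreted IL-1B measured by AlphaLISA bead assay after 16 h compound exposure of THP-1 cells; compounds (final up to 57.5 uM) added 1 h before LPS (250 ng/mL) and ATP (1.25 mM) stimulation; lower signal means less secretion.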
# DRD3 antagonist – qHTS of D3 Dopamine Receptor Antagonist: qHTS | D(3) dopamine receptor (Homo sapiens), P35462 | D3R cells, DiscoveRx beta-arrestin luminescence, antagonist mode; stronger effect = lower value | max response, negative = inhibition, % | 360,000 tested, 2.5% active; in the data active = max response below about -50%; inconclusive = no clear call, values can overlap the other calls; note: % is set by controls: 0 for no effect and ±100 for the full control effect
#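 Cells expressing the human receptor were seeded at 1500 cells/well, incubated overnight at 37 degrees C in 5% CO2, then exposed to library compounds with dopamine controls for 90 minutes at 37 degrees C before luminescent detection.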
# DT40 TDP1 no CPT – qHTS for Inhibitors of human tyrosyl-DNA phosphodiesterase 1 (TDP1): qHTS in cells in absence of CPT; DT40 Tdp1-/- hTDP1 cells, no CPT, ATP luminescence, 48 h; Potency, µM (top dose mostly 46.2 µM), for the others: at the top dose activity change, negative = growth inhibition, actives largely listed as inhibitors; 420,000 tested, 15% active; note: potency is the fitted concentration of half-maximal effect; % is set by controls: 0 for no effect and ±100 for the full control effect; nearly all actives have a fitted effect of over 55% in size
#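 Growth kinetics read by CellTiter-Glo luminescence after ≥48 hr at 37 °C. Cells: DT40 Tdp1-/- stably carrying human TDP1, 400 per well, compound exposure in the absence of CPT (DMSO vehicle).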
# The depositor's hits bear a star; u = inconclusive; x = no result shown; ! = not confirmed by another sample. Unless noted, calls come from the whole dose curve; as a rule, active = well fitted inhibition curve with a large enough effect; inconclusive = small, poorly fitted or top-dose-only effect; inactive = flat fitted curve, though single readings scatter.
SMILES,ClpP mod,DT40 TDP1 CPT,DRD3 agonist,IL-1B inflam inh,DRD3 antagonist,DT40 TDP1 no CPT
O=C(c1ccc(S(=O)(=O)N2CCCCCC2)cc1)N1CCCC(C(F)(F)F)C1 (configuration not stated),1%,u,-6,13,-7,u
CCOc1cc(-c2nc(-c3ccc(-c4ccccc4)nc3OCC)no2)cc(OCC)c1OCC,-5%,u,-16,x,x,u
CCOC(=O)CCc1c(C)c2ccc(OCc3nn[nH]n3)cc2oc1=O,25%,1%,5,15,-25,5%
CCn1cc2nc(SCc3cccc(C(F)(F)F)c3)n(Cc3ccc(Cl)cc3)c(=O)c2n1,-2%,15µM*,-8,x,x,8.2µM*
CCOC(=O)[C@@H]1[C@H]2COc3cc(OC)ccc3[C@@H]2N2C(=O)N(c3ccc(OC)cc3)C(=O)[C@@]12C,0%,-4%,0,22,34,-2%
Cc1ccc(NS(=O)(=O)c2cc(C(=O)Nc3cccc([N+](=O)[O-])c3)ccc2C)cc1,-4%,u,-2,-80*,3,u
N#C/C(=C(/O)COC(=O)COc1cccc(Br)c1)c1nc2ccccc2[nH]1,-2%,u,3,131,-1,-12%
CCc1nc(NCc2ccc3c(c2)OCO3)c2oc3ccccc3c2n1,-11%,13µM*,-5,12,-66*,18µM*
CCCCCn1c(=N)c(S(=O)(=O)c2ccccc2)cc2c(=O)n3cccc(C)c3nc21,1%,x,1,x,x,x
CC(Oc1cccc(Br)c1)C(=O)NNC(=O)c1ccccn1 (configuration not stated),0%,2.9µM*,-16,93,u,2.3µM*
O=C(CCN1C(=O)/C(=C/c2cccs2)SC1=S)Nc1ccccn1,-2%,u,-7,0,40,u
COc1ccc(CN2CC(=O)N3[C@H]4c5ccccc5OC[C@@H]4[C@H](c4ccccc4)[C@]3(C)C2=O)cc1,-3%,u,-16,-15,23,16µM*
CS(=O)(=O)N(CC(=O)NCc1ccc(Cl)cc1)C1CCCCC1,1%,21µM*,-11,-15,u,15µM*
COC(=O)c1cnn(-c2ccccc2)c1C(OC)OC,-1%,7%,-5,5,25,0%
CC(=O)N1CCCc2cc(S(=O)(=O)N3CCC(C(=O)NCc4ccccc4Cl)CC3)ccc21,0%,u,5,x,x,23µM*
COc1ccc(/C=C2/CCCC(C(=O)C(F)(F)F)=C2O)cc1OC,3%,23µM*,-10,u,-1,18µM*
COCCNC(=O)CN(C(=O)Cn1nnc2ccccc21)c1cc(C)cc(C)c1,x,-16%,4,-1,7,-11%
CCn1c(=O)c([N+](=O)[O-])c(NCc2ccco2)c2ccccc21,-1%,-2%,0,-6,14,-28%
CN(C)c1nc(N)c([N+](=O)[O-])c(NCC2CCCO2)n1 (configuration not stated),x,1%,8,x,6,-1%
CCCCn1c(SCc2c(C)noc2C)nc2cc(S(N)(=O)=O)ccc21,38%,13µM*,-1,u,0,u
S=C1NC[C@H](CC2CCCCC2)N1CC1CCCCC1,-2%,21µM*,-50,0,u,23µM*
CCN(CC)C1CC(=O)N(c2cccc(Cl)c2)C1=O (configuration not stated),x,u,-5,-8,-17,23µM*
CCOCCCNC(=O)C(c1ccc(Cl)cc1)N(Cc1ccc2c(c1)OCO2)C(=O)c1ccc(NC(C)=O)cc1 (configuration not stated),2%,u,-1,x,x,u
CCc1sc(NC(=O)CCC(=O)O)nc1-c1cc2ccccc2oc1=O,-2%,-3%,2,23,4,-3%
COc1ccccc1CNCC(O)Cn1c2ccccc2c2ccccc21 (configuration not stated),-8%,u,1,-61*,17,u
SMILES,ClpP mod,DT40 TDP1 CPT,DRD3 agonist,IL-1B inflam inh,DRD3 antagonist,DT40 TDP1 no CPT
O=C(CS)Nc1ccc2ccccc2c1,-1%,2.9µM*,5,-95*,13,4.1µM*
CC(C)NC(=O)N(C)C[C@@H]1OCc2cnnn2CCCC(=O)N([C@H](C)CO)C[C@@H]1C,1%,-3%,-11,21,u,-9%
CCCCCCCCCCCCCCCC[n+]1ccc(/C=C/c2c[nH]c3ccccc23)c2ccccc21,1%,5µM*,x,x,x,14µM*
CCc1ccc2[nH]c(=O)c(CN(Cc3ccccc3)Cc3nnnn3C(C)(C)C)cc2c1,-15%,14µM*,x,x,x,11µM*
CCCCN(C)C(=O)CCC(=O)NNc1nc2ccccc2c2nc(C)nn12,25µM*!,-28%,-11,1,2,-20%
N#Cc1cccc(NC(=O)N2CC3(CCN(C(=O)c4cccc(F)c4)CC3)C2)c1,x,-7%,x,x,x,-28%
CCOCN(C(=O)Cn1c(CC(C)C)nc2ccccc21)c1c(C)cccc1CC,3%,u,1,x,x,23µM*
c1ccc(C2OCCN2c2ccccc2)cc1 (configuration not stated),-2%,4%,3,12,-2,-2%
N#CCNC(=O)c1nn2c(C(F)(F)F)cc(-c3ccccc3)nc2c1Br,0%,0%,0,13,17,18%
CC1(C)N=C(c2cccc(F)c2)C(=O)N1,-1%,-22%,43*,2,16,-12%
COc1ccc(C(=O)c2cnc3ccc(C)cc3c2S(=O)(=O)c2ccccc2)cc1,-10%,16µM*,-8,x,x,18µM*
COC(=O)c1ccc(NC(=O)c2cc(S(=O)(=O)N3CCOCC3)cn2C)cc1,10%,-6%,4,x,x,-4%
Cn1c(SCC(=O)Nc2ccc(Cl)cn2)nnc1C1CC1,0%,-1%,7,-78*,-5,24%
CCCNC(=O)c1cc(C2CCCCN2C(=O)c2ccc(C#N)cc2)on1 (configuration not stated),-2%,4%,2,-10,2,-5%
COC(=O)c1cc(Br)c(=O)n(CC(C)C)c1,4%,-1%,3,24,33,-9%
COc1ccc(N2CCN(C(=O)C3CCN(S(=O)(=O)c4ccc5c(c4)oc(=O)n5C)CC3)CC2)cc1,-2%,u,1,4,-13,9.2µM*
COCC(C)n1c(SCC(=O)Nc2c(C)n(C)n(-c3ccccc3)c2=O)nc2ccccc2c1=O (configuration not stated),0%,-20%,-11,-1,-18,-6%
c1ccc(-c2csc(NNC3=NCCCCC3)n2)cc1,-4%,2.1µM*,-5,-13,-8,1.8µM*
CC(C)CCOP(=O)(c1ccccc1)c1ccccc1,-2%,u,-7,-23,-8,u
